# According to PubChem BioAssay (Tox21):
# Inconclusive results are not listed. A call without a number means that no potency is given here. Calls of active or inactive are those of the source. Calls come from the whole dose curve.
# Experiment: qHTS assay to identify small molecule agonists of the endoplasmic reticulum stress response signaling pathway - cell viability counter screen (AID 1159517); note: nearly all actives have a fitted effect of over 50% in size
# Details: ESRE-bla HeLa viability, CellTiter-Glo luminescence, 5 h; series mostly up to 61 µM
# Procedure, shortened: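 HeLa cells carrying an ESRE-driven beta-lactamase reporter receive compound for 5 hr at 37 C. Cell viability is then gauged with CellTiter-Glo by luminescence, 30 min at room temperature.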
# Potency is the fitted concentration of half-maximal effect.
row,Compound,Potency
1,CCc1cc(C(C)(C)C)c(O)c(C(C)(C)C)c1,inactive
2,COC(=O)[C@H]1[C@H]2C[C@@H]3c4[nH]c5cc(OC)ccc5c4CCN3C[C@H]2C[C@@H](OC(=O)c2cc(OC)c(OC)c(OC)c2)[C@@H]1OC,inactive
3,NCCCCCC(=O)O,inactive
4,CCCCCCCCCCCCCCCCCl,inactive
5,CC(C)(C)NCC(O)COc1ccccc1OCC1CCCO1 (centres undefined),inactive
6,CC(N)=O,inactive
7,O=c1n(CC2CO2)c(=O)n(CC2CO2)c(=O)n1CC1CO1 (centres undefined),inactive
8,CCC(=O)/C=C/C1C(C)=CCCC1(C)C (centres undefined),inactive
9,NC(N)=Nc1nc(CSCC/C(N)=N/S(N)(=O)=O)cs1,inactive
10,CC(=O)CC(C)=O,inactive
11,CCCCCC(=O)O[C@]1(C(C)=O)CC[C@H]2[C@@H]3CCC4=CC(=O)CC[C@]4(C)[C@H]3CC[C@@]21C,inactive
12,CC(=O)OCC1=C(C(=O)O)N2C(=O)[C@@H](NC(=O)Cc3cccs3)[C@H]2SC1,inactive
13,OCC(CO)N[C@H]1C[C@](O)(CO)[C@@H](O)[C@H](O)[C@H]1O,inactive
14,CC1COC(=O)O1 (centres undefined),inactive
15,Cc1occc(=O)c1OC(=O)C(C)C,inactive
16,C=C(C)C1CC=C(C)C(OC(C)=O)C1 (centres undefined),inactive
17,Cc1scc2c1N(C(=O)CN1CCN(C)CC1)c1ccccc1NC2=O,inactive

row,Compound,Potency
1,O=S(=O)(O)c1ccc2nc(-c3ccccc3)[nH]c2c1,46.6 µM (active)
2,CCC[C@H](N[C@@H](C)C(=O)N1[C@H](C(=O)O)C[C@@H]2CCCC[C@@H]21)C(=O)OCC,inactive
3,CC[C@@H](N)CO,inactive
4,Nc1cc(S(=O)(=O)O)cc2cc(S(=O)(=O)O)cc(O)c12,inactive
5,Nc1ccc2cc3ccccc3cc2c1,inactive
6,CNC1(C)C2CCC(C2)C1(C)C (centres undefined),inactive
7,CC(=O)O[C@]1(C(C)=O)CC[C@H]2[C@@H]3C[C@H](C)C4=CC(=O)CC[C@]4(C)[C@H]3CC[C@@]21C,inactive
8,c1ccc2n[nH]nc2c1,inactive
9,CCc1ccc(C(c2ccc(CC)cc2)C(Cl)Cl)cc1,inactive
10,c1ccc2cc3c(ccc4ccccc43)cc2c1,inactive
11,CCn1c2ccccc2c2cc(N)ccc21,inactive
12,CCN(CC)C(=O)Nc1ccc(OCC(O)CNC(C)(C)C)c(C(C)=O)c1 (centres undefined),inactive
13,Cc1cc(C(C)(C)C)c(O)c(C(C)(C)C)c1,inactive
14,COc1cc(C(=S)N2CCOCC2)ccc1O,inactive
15,NNCCc1ccccc1,inactive
16,CC(C)(C)NC(=O)[C@@H]1CN(Cc2cccnc2)CCN1C[C@@H](O)C[C@@H](Cc1ccccc1)C(=O)N[C@H]1c2ccccc2C[C@H]1O,inactive
17,CC(C)CCOCc1ccccc1,inactive
